Screening data (PubChem BioAssay)
CYP2C9 inh = inhibitors of human CYP2C9. AID 777. CYP2C9 Supersomes, luciferin-H conversion, luminescence. inhibition, % at 5 µM. actives 20% (n = 96,000);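 active means blocking of liver enzyme CYP2C9 beyond about 50% at 5 µM, limit read from the data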
Target sequence (P11712 whole entry, looked up): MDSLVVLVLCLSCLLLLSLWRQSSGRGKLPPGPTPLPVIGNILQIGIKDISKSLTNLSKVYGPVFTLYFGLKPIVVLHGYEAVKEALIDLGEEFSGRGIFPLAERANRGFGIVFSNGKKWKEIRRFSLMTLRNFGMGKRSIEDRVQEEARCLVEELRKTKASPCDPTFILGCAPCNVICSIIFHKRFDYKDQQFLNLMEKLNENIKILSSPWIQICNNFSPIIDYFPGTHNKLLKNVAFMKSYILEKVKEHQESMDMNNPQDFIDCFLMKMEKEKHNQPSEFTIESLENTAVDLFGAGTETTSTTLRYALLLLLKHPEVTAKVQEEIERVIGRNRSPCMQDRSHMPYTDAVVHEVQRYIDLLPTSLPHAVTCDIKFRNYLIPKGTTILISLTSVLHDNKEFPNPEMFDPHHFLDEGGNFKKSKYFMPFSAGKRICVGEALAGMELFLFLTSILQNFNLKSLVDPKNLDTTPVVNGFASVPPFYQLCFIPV
PostGolgi ctrl = yeast control strain growth, post-Golgi counter-screen | inhibition, % at 10 µM | efflux-deficient yeast background strain, growth absorbance A615, 16 h | actives 5% (n = 98,000)
CYP2C19 activ = activators of human cytochrome P450 2C19; AID 1025; recombinant CYP2C19, luciferin-H EGE luminescence; stronger effect = higher value; 0 = fully inhibited enzyme, 1 = untreated enzyme; 96,000 tested, under 10 active; activation factor at 5 µM;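 active means activation factor of at least 2 at 5 µM in the primary screen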
CYP2C19 inhib = inhibitors of human CYP2C19; AID 778; P33261; inhibition, % at 5 µM; CYP2C19 Supersomes, luciferin-H EGE luminescence, 30 min; actives 21% (n = 96,000);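 active means CYP2C19 inhibition above a set limit at 5 µM in the primary screen, cut at about 50% in these data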
PostGolgi yeast = growth inhibition of a yeast mutant, post-Golgi transport screen | inhibition, % at 10 µM | actives 0.9% (n = 98,000) | post-Golgi transport phenotypic cell assay;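 further: yeast cells grown in 1536-well plates; yeast grown about 18 h at 30C before absorbance read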
CYP2C9 act = CYP2C9 (human) activation; P11712; activation factor at 5 µM; recombinant CYP2C9, luciferin-H conversion, luminescence; stronger effect = higher value; factor 1 = untreated enzyme, 0 = blocked; actives 1.4% (n = 96,000);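 active means activation factor of 2 or more for CYP2C9 at a 5 µM dose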
A number is an active result; . = inactive; / = no result shown. Hits are enriched below; roughly 32% of the tested compounds scored in any of these assays. Unless noted, no stated cut-off is given here; in the data, active means inhibition above about 30%; inactive means the rest.

SMILES	CYP2C9 inh	PostGolgi ctrl	CYP2C19 activ	CYP2C19 inhib	PostGolgi yeast	CYP2C9 act
COc1cccc(OC)c1C(=O)Nc1ccc(CN2CCCCC2)cc1	.	.	.	.	.	.
Cc1nn(-c2ccccc2)c2sc(-c3n[nH]c(=S)o3)cc12	66	.	.	.	.	.
N#CC1(Cc2ccccc2)c2ccccc2C=CN1C(=O)c1ccccc1 (stereo unspecified)	72	.	.	93	.	.
CCOC(=O)CSc1nc2c(cnn2-c2ccc(C)cc2)c(=O)[nH]1	.	.	.	.	.	.
CCSc1nnc(-c2ccccc2NC(=O)CC)c(=O)[nH]1	.	.	.	.	.	.
Cc1ccc(S(=O)(=O)n2ccc(-c3cccc(OCc4c(F)cccc4Cl)c3)n2)cc1	68	.	.	.	.	.
O=C(c1cccc(Br)c1)c1cn(-c2ccccc2)nc1C(=O)c1ccccc1	.	.	.	.	.	.
O=C(c1cnn2ccccc12)N(Cc1ccco1)C1CCCC1	.	.	.	59.5	.	.
Cn1c(C(F)(F)F)nc2c(=O)oc3ccccc3c21	.	.	.	.	.	.
CCOC(=O)/C(N=O)=C(\O)C1CCN(C(=O)OCC)CC1	.	.	.	.	.	.
C=CCn1cc(C(=O)NCCCOC)c(=O)c2cc(S(=O)(=O)N(CC)CC)ccc21	59.4	.	.	.	.	.
O=C(Nc1nsc(-c2ccccc2)n1)c1cccs1	74.8	.	.	.	.	.
CCNc1nc(N)c(C(=O)c2ccc(Cl)s2)s1	54	46	.	83	.	.
Cc1ccc2c(c1)C1CN(C)CCC1N2C(=O)Nc1ccc(Cl)cc1 (stereo unspecified)	.	.	.	.	.	.
Cc1cc(-c2ccccc2)n(-c2ccc(C(=O)N3CCN(c4ncccn4)CC3)cc2)n1	60.9	61.1	.	.	.	.
CCCCCCCC(=O)OC(CN1CCCCC1)CN1CCCC1=O (stereo unspecified)	.	.	.	.	.	.
Nn1c(SCC(=O)N2CCCc3ccccc32)nnc1-c1ccc(Cl)cc1	.	.	.	.	.	.
CCOC(=O)N1CCN(C(=O)CSc2nnc(Cc3ccccc3)o2)CC1	.	.	.	.	.	.
Cn1c(C(=O)OC(C(=O)NC2CCCC2)c2cccnc2)cc2sccc21 (stereo unspecified)	/	.	/	/	.	/
Cn1nnnc1SCC(=O)Nc1ccccc1N1CCOCC1	.	.	.	.	.	.
CCSc1ncc(C#N)c(=O)[nH]1	.	.	.	.	.	.
CC(C)NC(=O)c1onc(CSc2cccc(Cl)c2)c1C(=O)O	64	.	.	.	.	.
CCN(c1cccc(C)c1)S(=O)(=O)c1ccc2c(c1)CCN2C(C)=O	.	.	.	.	.	.
Cn1c(C(=O)NCCCN2CCN(c3ccccc3F)CC2)cc2c(=O)n(C)c3ccccc3c21	50	.	.	66	.	.
CC(C)(CNc1ccc([N+](=O)[O-])cc1Cl)CNS(C)(=O)=O	.	.	.	55	.	.
SMILES	CYP2C9 inh	PostGolgi ctrl	CYP2C19 activ	CYP2C19 inhib	PostGolgi yeast	CYP2C9 act
Cc1ccc2nc(Nc3nc(=O)c4ccccc4n3C)nc(C)c2c1	.	/	.	.	/	.
O=C(c1cc(-c2ccncc2)nc2ccc(Cl)cc12)N1CCN(C(=O)C2CCCO2)CC1 (stereo unspecified)	74	.	.	.	.	.
CCCCNc1nnc(SCC(=O)N2CCN(S(=O)(=O)c3ccc4ccccc4c3)CC2)s1	87	.	.	79	.	.
Cc1nc(-c2ccccc2)sc1C(=O)CSc1ccccc1	79.6	30.2	.	.	.	.
Cc1ccccc1OCCCn1c(=O)sc2ccccc21	55	.	.	.	.	.
CN(C)/C=C1/Sc2ccccc2C1=O	.	.	.	.	.	.
COc1ccc(OC)c(NC(=O)c2nnn(Cc3ccccc3C)c2N)c1	.	34.4	.	.	.	2.1
Cc1cc(NC(=O)CSc2nc(C(C)C)nc3ccccc23)no1	.	.	.	.	.	.
O=C(c1cccc(Cl)c1)N(Cc1cccs1)C1CCS(=O)(=O)C1 (stereo unspecified)	.	.	.	.	.	.
Cc1onc(-c2ccccc2Cl)c1C(=O)N1C=CC(C(F)(F)Cl)=NCC1	.	.	.	56.0	.	.
CC(=O)NCCCc1nc2ccccc2n1Cc1ccc(C)cc1	.	.	.	.	.	.
Cc1ccc(C(NC(N)=O)c2ccccc2C)cc1 (stereo unspecified)	.	.	.	99	.	.
O=C(CN1C(=O)C2CC=CCC2C1=O)Nc1ccc(-c2nnc3n2CCCCC3)cc1 (stereo unspecified)	.	.	.	.	.	.
CCn1c(Sc2ccc(N)cc2Cl)nc2ccccc21	.	45.9	.	87.0	.	2.3
COc1ccc(OC)c(NC(=O)COC(=O)c2c3c(nc4ccccc24)CCCC3)c1	52	.	.	.	.	.
Cc1ccc(Cn2cccc(NC(=O)NCc3ccccc3)c2=O)cc1	.	.	.	.	.	.
COc1ccc(Cc2nnc(SCC(=O)NCC3CCCO3)o2)cc1 (stereo unspecified)	.	.	.	.	.	.
O=C(NC(Cc1ccccc1)c1nc2ccccc2[nH]1)C1CC(=O)N(c2ccc3c(c2)OCCO3)C1 (stereo unspecified)	.	.	.	81	.	.
CCOc1ccc(CN2C(=O)c3ccccc3C2C(=O)NCc2cccnc2)cc1 (stereo unspecified)	.	.	.	.	.	.
Cc1ccc(CCNC(=O)C2CCCN(S(=O)(=O)c3cnc[nH]3)C2)cc1 (stereo unspecified)	77.7	.	.	87.1	.	.
COC(=O)c1ccc(NC(=O)C(C)Oc2ccccc2)cc1 (stereo unspecified)	83.6	.	.	.	.	.
Cc1ccc(CCNC(=O)C2CCCN(S(=O)(=O)c3cccs3)C2)cc1 (stereo unspecified)	72.4	.	.	.	.	.
O=C(O)CCCC(=O)Nc1ccccc1C(=O)N1CCCC1	.	.	.	.	.	.
COc1ccc(NC(=O)CCCn2c(=S)[nH]c3ccccc3c2=O)cc1	59	.	.	.	.	.
Cc1ccc(-c2nnn(CC(=O)Nc3ccccc3N3CCOCC3)n2)cc1	78.8	.	.	.	.	.
SMILES	CYP2C9 inh	PostGolgi ctrl	CYP2C19 activ	CYP2C19 inhib	PostGolgi yeast	CYP2C9 act
Cc1cc(C(C)(C)C)cc(C)c1COC(=O)C1CCC(=O)N1 (stereo unspecified)	.	.	.	63	.	.
O=C(OCc1ccccc1)c1ccc2c(c1)-c1ccccc1C2=O	55	.	.	.	.	.
Cc1cc([N+](=O)[O-])nn1CC(=O)NNC(=S)Nc1ccc(Cl)cc1	.	.	.	.	.	.
COc1cc(C(C[N+](=O)[O-])c2c(-c3ccccc3)cc3ccccn23)cc(OC)c1OC (stereo unspecified)	59.3	.	.	.	.	.
CN(c1ccc(OCC(=O)N2CCCCC2)cc1)S(=O)(=O)c1cccs1	69	.	.	.	.	.
CCCCCn1c(N2CCC(C(N)=O)CC2)nc2c1c(=O)[nH]c(=O)n2C	.	.	.	.	.	.
